From PubChem BioAssay (EPA / NIEHS)
“And” between values parts separate entries of the source, which are not always exact repeats. Identical values can stand only once. Some structures have more than one record in an assay (separate samples or runs), and their calls can disagree. The source made the active and inactive calls. Rule for the calls: active = hit-call score of the fitted dose curve at least 0.9, where 1 is the maximum; inactive = score below 0.9.

target: Aryl hydrocarbon receptor (Homo sapiens) (UniProt P35869); test: ATG_Ahr_CIS: Attagene CIS-FACTORIAL HepG2 Assay for human Aryl Hydrocarbon Receptor (Ahr) (AID 2282930); conditions: HepG2 AhR cis-factorial reporter transcription; actives raise or lower the signal
Sequence (P35869 whole entry, looked up): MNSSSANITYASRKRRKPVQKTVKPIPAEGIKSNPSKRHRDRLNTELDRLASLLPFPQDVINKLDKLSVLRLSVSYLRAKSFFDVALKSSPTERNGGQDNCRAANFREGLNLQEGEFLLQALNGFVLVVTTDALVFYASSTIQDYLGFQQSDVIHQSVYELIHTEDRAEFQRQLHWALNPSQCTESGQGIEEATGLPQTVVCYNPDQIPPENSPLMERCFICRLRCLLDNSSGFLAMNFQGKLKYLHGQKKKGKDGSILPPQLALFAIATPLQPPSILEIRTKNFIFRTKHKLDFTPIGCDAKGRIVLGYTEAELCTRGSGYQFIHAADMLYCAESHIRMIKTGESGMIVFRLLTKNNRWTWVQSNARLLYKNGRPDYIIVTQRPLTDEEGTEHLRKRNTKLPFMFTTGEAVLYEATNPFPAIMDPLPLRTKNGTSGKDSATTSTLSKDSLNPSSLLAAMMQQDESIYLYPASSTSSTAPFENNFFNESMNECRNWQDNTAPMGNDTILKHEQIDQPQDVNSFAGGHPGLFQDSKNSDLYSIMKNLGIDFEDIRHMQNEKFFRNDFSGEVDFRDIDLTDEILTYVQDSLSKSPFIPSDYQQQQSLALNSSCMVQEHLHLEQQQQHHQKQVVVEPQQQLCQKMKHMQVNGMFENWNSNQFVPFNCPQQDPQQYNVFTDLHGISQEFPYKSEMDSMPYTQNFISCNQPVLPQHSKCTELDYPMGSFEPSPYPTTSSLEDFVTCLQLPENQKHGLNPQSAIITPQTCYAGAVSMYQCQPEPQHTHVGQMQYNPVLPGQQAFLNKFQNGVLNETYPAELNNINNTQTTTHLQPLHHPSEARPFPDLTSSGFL
Experimental: ATG_CIS is a cell-based, multiplexed-readout assay that uses HepG2, a human liver cell line, with measurements taken at 24 hours after chemical dosing in a 24-well plate.ATG_Ahr_CIS is one of 52 assay component(s) measured or calculated from the ATG_CIS assay. It is designed to make measurements of mRNA induction, a form of inducible reporter, as detected with fluorescence intensity signals by Reverse transcription polymerase chain reaction (RT-PCR) and Capillary electrophoresis technology.Data from the assay component ATG_Ahr_CIS was analyzed into 1 assay endpoint. This assay endpoint, ATG_Ahr_CIS, was analyzed with bidirectional fitting relative to DMSO as the negative control and baseline of activity. Using a type of inducible reporter, measures of mRNA for gain or loss-of-signal activity can be used to understand the reporter gene at the transcription factor-level as they relate to the gene AHR. Furthermore, this assay endpoint can be referred to as a primary readout, because this assay has produced multiple assay endpoints where this one serves a reporter gene function. To generalize the intended target to other relatable targets, this assay endpoint is annotated to the dna binding intended target family, where the subfamily is basic helix-loop-helix protein.
Human liver HepG2 cells are transiently transfected with multiple reporter transcription units (MRTUs) in 6-well plates using FuGene 6 reagent (Roche; 3 ml FuGene/1 mg DNA). The MRTU constructs are regulated by a cis-regulating element (promoter). […] A major difference between the CIS and TRANS system is that in CIS activities of endogenous TFs are measured, whereas the TRANS assay evaluates changes in activities of exogenous, chimeric NR-Gal4 proteins. […] At the end of 24 hour incubation, total RNA was isolated using TriZol reagent (Invitrogen). The isolated RNA is then reverse-transcribed using oligo(dT) primer and Mo-MLV reverse transcriptase (Invitrogen) with DNAse I (Ambion) treatment for 30 min. The one-tenth of the produced cDNA was amplified by PCR using Taq DNA polymerase (Invitrogen) and two reporter sequence-specific primers. The PCR products were fluorescently labeled by primer extension with 6-arboxyfluorescein (6-FAM) 5'-labeled reporter sequence-specific primer (2 min at 95 C, 20 s at 68 C and 10 min at 72 C) and these products were digested with 5U of HpaI (New England Biolabs) for 2h at 37 C. […] The raw capillary electrophoresis data was processed using Attagraph software (Attagene).

Compound | outcome | AC50
CCCCCOC(=O)COc1cc(N2C(=O)C3=C(CCCC3)C2=O)c(F)cc1Cl | inactive | –
CCCCOC(=O)[C@@H](C)Oc1ccc(Oc2ccc(C(F)(F)F)cn2)cc1 | inactive | –
CCSC(=O)N(CC(C)C)CC(C)C | inactive | –
S=C(S)NCCNC(=S)S.[Mn+2].[S-]C([S-])=NCCN=C([S-])[S-].[Zn+2] | inactive | 20.7 µM (active) [middle of 4 runs]
Cc1nn(C)c(Oc2ccccc2)c1C=NOCc1ccc(C(=O)OC(C)(C)C)cc1 | inactive | –
c1ccc(Nc2ccccc2)cc1 | inactive | –
CCOC(=O)C(C)Oc1ccc(Oc2nc3ccc(Cl)cc3o2)cc1 (stereo not given) | inactive | –
S=C([S-])NCCNC(=S)[S-].[Mn+2] | inactive | –
CCCCOCCOCCOCc1cc2c(cc1CCC)OCO2 | inactive | –
O=C(c1ccccc1)C1CCCCC1 | inactive | 17.2 µM (active)
COC(=O)c1c(Cl)nn(C)c1S(=O)(=O)NC(=O)Nc1nc(OC)cc(OC)n1 | inactive | –
N#CSCSc1nc2ccccc2s1 | inactive | –
C=CCOC(Cn1ccnc1)c1ccc(Cl)cc1Cl (stereo not given) | inactive | –
C#CCOC(=O)[C@@H](C)Oc1ccc(Oc2ncc(Cl)cc2F)cc1 | inactive | –
CCC(C)OC(=O)N1CCCCC1CCO (stereo not given) | inactive | –
O=C(Nc1ccc([N+](=O)[O-])cc1Cl)c1cc(Cl)ccc1O | inactive | –
COC(=O)c1ccccc1C(=O)O | inactive | –
COc1nc(C)nc(NC(=O)NS(=O)(=O)c2ccccc2OCCCl)n1 | inactive | –

Compound | outcome | AC50
CCCCOC(=O)C(C)Oc1ccc(Oc2ccc(C(F)(F)F)cn2)cc1 (stereo not given) | inactive | –
COCCO | inactive | –
COC(=O)c1ccc(I)cc1S(=O)(=O)NC(=O)Nc1nc(C)nc(OC)n1 | inactive | –
CC(=O)[C@H]1CC[C@H]2[C@@H]3CCC4=CC(=O)CC[C@]4(C)[C@H]3CC[C@]12C | inactive | 100 µM (active)
CC1(C)C(C=C(Cl)Cl)C1C(=O)OCc1cccc(Oc2ccccc2)c1 (stereo not given) | inactive | –
C[C@]12CC[C@@H]3c4ccc(O)cc4C[C@@H](CCCCCCCCCS(=O)CCCC(F)(F)C(F)(F)F)[C@H]3[C@@H]1CC[C@@H]2O (stereo not given in full) | inactive | –
C#C[C@]1(O)CC[C@H]2[C@@H]3CCC4=CC(=O)CC[C@@H]4[C@H]3CC[C@@]21CC | inactive | –
CC(C)CCCCCCc1ccc(O)cc1 | inactive | 21 µM (active)
CCCOC(=O)NCCCN(C)C | inactive | –
CCCCC(CC)CN1C(=O)C2C3C=CC(C3)C2C1=O (stereo not given) | inactive | –
OB(O)O | inactive | –
COc1c(Cl)ccc(Cl)c1C(=O)O | inactive | –
CSC(=O)c1cccc2nnsc12 | inactive | –
CCOC(=O)NCCOc1ccc(Oc2ccccc2)cc1 | inactive | –
CC(C)(c1ccc(O)cc1)c1ccc(O)cc1 | inactive | 26.9 µM (active) and 49.5 µM (active) and 23.6 µM (active)
COC(=O)c1ccc(CNS(C)(=O)=O)cc1S(=O)(=O)NC(=O)Nc1nc(OC)cc(OC)n1 | inactive | –
CCOC(=O)c1ccc(O)cc1 | inactive | –
